Data published in PubChem BioAssay (NCATS).
Results filed as inconclusive are left out. Calls of active or inactive are those of the source. Unless noted, no rule for the calls is given here. Starred links: 1 amine or outer side, 2 acyl side, 3 side chain; linkers in the order of their positions; H or OH if unused. Positions of bridges follow the written chain, without caps; N, C: chain ends. Non-standard residues stand in square brackets, D forms with d. Residues, ends and D or L forms follow the SMILES beside them. Chains are numbered I, II in the order given. Actinocin(9to1) = Cc1c2oc3c(C)ccc(C(=O)[*:1])c3nc-2c(C(=O)[*:2])c(N)c1=O; NMeV = CN[CH](C(=O)O)C(C)C; Sar = CNCC(=O)O

Tests used:
[1] = qHTS profiling for inhibitors of Plasmodium falciparum (3D7) proliferation (AID 743322);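 also: infected erythrocytes exposed to compound for 72 h before lysis; 100% = DMSO vehicle wells and 0% = 0.29 µM artemisinin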; conditions: P. falciparum 3D7 proliferation; at 28.7 µM (top of the series)
Procedure, shortened: (§1)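 Erythrocytes infected with P. falciparum (0.3% parasitemia, 2.5% hematocrit) incubated with compounds 72 h at 37 C, 5% CO2. Lysis with saponin/Triton buffer containing SYBR Green I, overnight at room temperature in the dark; DNA fluorescence (485/535 nm) normalised to 0.29 uM artemisinin and DMSO.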

[2] = qHTS profiling for inhibitors of Plasmodium falciparum (DD2) proliferation (AID 743323); conditions: lower = more inhibition; at 28.7 µM (top of the series)
Procedure, shortened: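 1536-well qHTS; infected RBCs 0.3% parasitemia/2.5% Hct final; cpd 72 h 37 C 5% CO2; lysis buffer + SYBR Green I, o/n RT dark; FI 485/535; norm. to 0.29 uM artemisinin and DMSO, plate-stack corrected.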

[3] = qHTS profiling for inhibitors of Plasmodium falciparum (HB3) proliferation (AID 743324; active = well fitted curve in the direction sought with a large enough effect; an effect the other way counts as inactive or inconclusive;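 also: 100% = DMSO vehicle wells and 0% = artemisinin-treated control wells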); conditions: Plasmodium falciparum HB3 blood-stage proliferation; at 28.7 µM (top of the series)
Procedure, shortened: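 P. falciparum HB3 grown in erythrocytes (0.3% parasitemia, 2.5% hematocrit final) with compound for 72 h at 37 C, 5% CO2. Parasite DNA detected by SYBR Green after saponin/triton lysis overnight; normalized to 0.29 uM artemisinin and DMSO.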

[4] = qHTS profiling of the MIPE4 collection as inhibitors of Plasmodium falciparum (3D7) proliferation (AID 743344);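 also: scaled between DMSO vehicle wells and 0.29 µM artemisinin as full inhibition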; conditions: P. falciparum 3D7 in erythrocytes, SYBR Green DNA fluorescence, 72 h; at 28.5 µM (top of the series) unless noted
Procedure, shortened: as §1

[5] = qHTS profiling of the MIPE4 collection as inhibitors of Plasmodium falciparum (DD2) proliferation (AID 743345); conditions: P. falciparum Dd2 in erythrocytes, SYBR Green DNA, 72 h; at 28.5 µM (top of the series) unless noted
Procedure, shortened: as §1

[6] = qHTS profiling of the MIPE4 collection as inhibitors of Plasmodium falciparum (DD2) proliferation (Rep 2) (AID 743346); conditions: P. falciparum Dd2 in erythrocytes, SYBR Green DNA, 72 h; at 28.5 µM (top of the series) unless noted
Procedure, shortened: as §1

[7] = qHTS profiling of the MIPE4 collection as inhibitors of Plasmodium falciparum (HB3) proliferation (AID 743347);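 also: plate controls were DMSO vehicle wells for no effect and artemisinin wells for full effect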; conditions: P. falciparum HB3 in erythrocytes, SYBR Green DNA, 72 h; at 28.5 µM (top of the series) unless noted
Procedure, shortened: as §1

[8] = High-throughput drug toxicity screening in the BPDCN cell line Gen2.2 (AID 1224824); conditions: Gen2.2 BPDCN cells; at 45.8 µM (top of the series) unless noted;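 also: cells exposed to compounds for 48 h before reading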
Procedure, shortened: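 Gen2.2, 500 cells/well, phenol red-free RPMI/10% FBS/Pen-Strep; 48 h cpd, 37 °C/5% CO2; CTG lum, 15 min RT. Norm: DMSO = 100%, bortezomib 9.2 uM final = 0%.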

[9] = qHTS assay for cell viability of the p53RE-bla HCT-116 cell line (AID 743292; active = well fitted curve in the direction sought with a large enough effect; an effect the other way counts as inactive or inconclusive; also: % is scaled to controls: 0 for no effect and ±100 for the full control effect; nearly all actives have a fitted effect of over 55% in size); conditions: p53RE-bla HCT-116 viability, ATP luminescence, 16 h; series mostly up to 95 µM
Procedure, shortened: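 HCT-116 p53RE-bla cells seeded 4,000/well; 5 h at 37 C; compound (DMSO) added; 16 h at 37 C; CellTiter-Glo added, 30 min RT; luminescence read.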

[10] = qHTS assay for cell viability of HEK293 cells (AID 743288; active = well fitted curve in the direction sought with a large enough effect; an effect the other way counts as inactive or inconclusive; also: % is scaled to controls: 0 for no effect and ±100 for the full control effect; nearly all actives have a fitted effect of over 50% in size); conditions: ATP luminescence (CellTiter-Glo), 18 h, stronger effect = lower value
Procedure, shortened: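 The Tox21 protocol used parental HEK293 cells treated for 18 h at 37 C with compounds delivered by pintool; ATP-coupled luminescence after 30 min at room temperature gave viability.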

## CN(C)c1ccc2cc(C(=O)N[C@@H](CCCN=C(N)CCl)C(=O)NCc3ccccc3)ccc2c1
[1]
  remaining parasite growth % (stronger effect = lower value): 6.68%
[2]
  activity, percent of control: 11.8%
[3]
  remaining proliferation (% of control), lower = more inhibition: -0.673%
[4]
  parasite growth, % of DMSO control: 5.85%
[5]
  parasite growth remaining, % of DMSO control (lower = more inhibition): 8.25%
[6]
  parasite growth, % of control (lower = inhibition): 9.19%
[7]
  growth, % of control: 9.16%
[8]
  cell viability, % of control (lower = more cytotoxic): 1.99%

## Nc1ncn([C@@H]2O[C@H](CO)[C@@H](O)[C@@H]2O)c(=O)n1
[1]
  remaining parasite growth % (stronger effect = lower value): 96.3%
[2]
  activity, percent of control: 90.8%
[3]
  remaining proliferation (% of control), lower = more inhibition: 89.3%
[4]
  parasite growth, % of DMSO control: 100%
[5]
  parasite growth remaining, % of DMSO control (lower = more inhibition): 95.9%
[6]
  parasite growth, % of control (lower = inhibition): 92.3%
[7]
  growth, % of control: 95%
[8]
  cell viability, % of control (lower = more cytotoxic): 15.6%

## Cc1c2oc3c(C)ccc(C(=O)NC4C(=O)NC(C(C)C)C(=O)N5CCCC5C(=O)N(C)CC(=O)N(C)C(C(C)C)C(=O)OC4C)c3nc-2c(C(=O)NC2C(=O)NC(C(C)C)C(=O)N3CCCC3C(=O)N(C)CC(=O)N(C)C(C(C)C)C(=O)OC2C)c(N)c1=O (stereo not drawn) (I: TVP[Sar][NMeV] / II: TVP[Sar][NMeV]; ester I:1-I:C, II:1-II:C; linker I:N-II:N via Actinocin(9to1); configuration not given here)
[1]
  remaining parasite growth % (stronger effect = lower value): -4%
[2]
  activity, percent of control: -2.06%
[3]
  remaining proliferation (% of control), lower = more inhibition: -1.93%
[4]
  parasite growth, % of DMSO control: 3.86%
[6]
  parasite growth, % of control (lower = inhibition): 15.2%
[7]
  growth, % of control: 2.3%
[8]
  cell viability, % of control (lower = more cytotoxic): 2.59%

## CC(=O)O[C@H]1C[C@@H]2CC[C@H]3[C@H]4C[C@H]([N+]5(C)CCCCC5)[C@@H](OC(C)=O)[C@@]4(C)CC[C@@H]3[C@@]2(C)C[C@H]1[N+]1(C)CCCCC1
[8]
  cell viability, % of control (lower = more cytotoxic): 232%

## O=C(C[C@@H]1CC=CCCC(=O)O[C@H](c2ccccc2)CNC1=O)NCc1ccc(Cl)cc1
[1]
  remaining parasite growth % (stronger effect = lower value): 94.2%
[2]
  activity, percent of control: 102%
[3]
  remaining proliferation (% of control), lower = more inhibition: 71.1%
[4]
  parasite growth, % of DMSO control: 62.4%
[5]
  parasite growth remaining, % of DMSO control (lower = more inhibition): 96.1%
[6]
  parasite growth, % of control (lower = inhibition): 65.3%
[7]
  growth, % of control: 54.9%
[8]
  cell viability, % of control (lower = more cytotoxic): 17%

## O=c1[nH]c(=O)n([C@H]2C[C@@H](O)[C@@H](CO)O2)cc1C=CBr
[8]
  cell viability, % of control (lower = more cytotoxic): 164%

## CC(C)c1cnn2c(NCc3ccccc3)cc(NCCCCCCN)nc12
[4]
  parasite growth, % of DMSO control: 6.96%
[5]
  parasite growth remaining, % of DMSO control (lower = more inhibition): 12.1%
[6]
  parasite growth, % of control (lower = inhibition): 11.2%
[7]
  growth, % of control: 2.16%
[8]
  cell viability, % of control (lower = more cytotoxic): 4.58%

## CC1(C)CC(O)CC(C)(C)N1[O]
[8]
  cell viability, % of control (lower = more cytotoxic): 152%

## O=C(O)CCCCCC(=O)NN=C1CCCC1
[1]
  remaining parasite growth % (stronger effect = lower value): 92.8%
[2]
  activity, percent of control: 96.4%
[3]
  remaining proliferation (% of control), lower = more inhibition: 107%
[4]
  parasite growth, % of DMSO control: 101%
[5]
  parasite growth remaining, % of DMSO control (lower = more inhibition): 100%
[6]
  parasite growth, % of control (lower = inhibition): 194%
[7]
  growth, % of control: 101%
[8]
  cell viability, % of control (lower = more cytotoxic): 141%

## Cc1onc(-c2ccccc2)c1C(=O)N[C@@H]1C(=O)N2[C@@H](C(=O)O)C(C)(C)S[C@@H]12
[4]
  parasite growth, % of DMSO control: 92.7%
[8]
  cell viability, % of control (lower = more cytotoxic): 73.2%

## C=C1C[C@@]2(O)O[C@@]3(C[C@H]2C(C)C)[C@H](C)CC[C@H]13
[8]
  cell viability, % of control (lower = more cytotoxic): 67.8%

## c1ccc2c(Oc3nc(Nc4ccc(N5CCOCC5)cc4)c4ncn(C5CCCCC5)c4n3)cccc2c1
[1]
  remaining parasite growth % (stronger effect = lower value): -0.456%
[2]
  activity, percent of control: 1.45%
[3]
  remaining proliferation (% of control), lower = more inhibition: -1.02%
[4]
  parasite growth, % of DMSO control: 6.5%
[5]
  parasite growth remaining, % of DMSO control (lower = more inhibition): 8.01%
[6]
  parasite growth, % of control (lower = inhibition): 33.7%
[7]
  growth, % of control: 9.45%
[8]
  cell viability, % of control (lower = more cytotoxic): 187%

## CC(C)OC(=O)[C@H](C)N[P@](=O)(OC[C@H]1O[C@@H](n2ccc(=O)[nH]c2=O)[C@](C)(F)[C@H]1O)Oc1ccccc1
[8]
  cell viability, % of control (lower = more cytotoxic): 128%

## CC(C=CC1=C(C)CCCC1(C)C)=CC=CC(C)=CC(=O)Nc1ccc(O)cc1
[9]
  outcome: inactive
[4]
  parasite growth, % of DMSO control: 4.7% [at 57.5 µM]
[5]
  parasite growth remaining, % of DMSO control (lower = more inhibition): 6.69% [at 57.5 µM]
[6]
  parasite growth, % of control (lower = inhibition): 18.5% [at 57.5 µM]
[7]
  growth, % of control: 7.5% [at 57.5 µM]
[8]
  cell viability, % of control (lower = more cytotoxic): 5.64% [at 92.2 µM]

## COc1cc(C=CC(=O)CC(=O)C=Cc2ccc(O)c(OC)c2)ccc1O
[1]
  remaining parasite growth % (stronger effect = lower value): -1.44%
[2]
  activity, percent of control: -0.402%
[3]
  remaining proliferation (% of control), lower = more inhibition: 0.164%
[4]
  parasite growth, % of DMSO control: 4.86% [at 57.5 µM]
[5]
  parasite growth remaining, % of DMSO control (lower = more inhibition): 7.94% [at 57.5 µM]
[6]
  parasite growth, % of control (lower = inhibition): 16.5% [at 57.5 µM]
[7]
  growth, % of control: 2.99% [at 57.5 µM]
[8]
  cell viability, % of control (lower = more cytotoxic): 5.74% [at 92.2 µM]

## C[N+]1(C)[C@@H]2C[C@@H](OC(=O)C(O)(c3cccs3)c3cccs3)C[C@H]1[C@@H]1O[C@@H]12
[8]
  cell viability, % of control (lower = more cytotoxic): 87.6%

## C[C@]12CC[C@@H]3c4ccc(O)cc4CC[C@H]3[C@H]1CC[C@H]2O
[10]
  max response: -7.02% (inactive)
[9]
  outcome: inactive
[5]
  parasite growth remaining, % of DMSO control (lower = more inhibition): 93.3%
[6]
  parasite growth, % of control (lower = inhibition): 74%
[7]
  growth, % of control: 86.3%
[8]
  cell viability, % of control (lower = more cytotoxic): 50.6%

## N#Cc1ccc(COC[C@H]2O[C@@H](n3c(NCc4ccc(Cl)c(Cl)c4)nc4c(N)ncnc43)[C@@H](O)[C@@H]2O)cc1
[1]
  remaining parasite growth % (stronger effect = lower value): 37.7%
[2]
  activity, percent of control: 23.4%
[3]
  remaining proliferation (% of control), lower = more inhibition: 21.1%
[4]
  parasite growth, % of DMSO control: 20.4%
[6]
  parasite growth, % of control (lower = inhibition): 23.2%
[7]
  growth, % of control: 23.2%
[8]
  cell viability, % of control (lower = more cytotoxic): 10.7%

## COc1cc(C)c(Sc2cnc(NC(=O)c3ccc(CNC(C)C(C)(C)C)cc3)s2)cc1C(=O)N1CCN(C(C)=O)CC1 (stereo not drawn)
[1]
  remaining parasite growth % (stronger effect = lower value): 8.84%
[2]
  activity, percent of control: 8.81%
[3]
  remaining proliferation (% of control), lower = more inhibition: 4.6%
[4]
  parasite growth, % of DMSO control: 7.09%
[5]
  parasite growth remaining, % of DMSO control (lower = more inhibition): 11%
[6]
  parasite growth, % of control (lower = inhibition): 17.2%
[7]
  growth, % of control: 4.86%
[8]
  cell viability, % of control (lower = more cytotoxic): 4.37%

## Cc1cc(O)c2c(c1)C(=O)c1cccc(O)c1C2=O
[10]
  max response: -7.7% (inactive)
[9]
  outcome: inactive
[4]
  parasite growth, % of DMSO control: 91.5%
[5]
  parasite growth remaining, % of DMSO control (lower = more inhibition): 85.9%
[6]
  parasite growth, % of control (lower = inhibition): 121%
[7]
  growth, % of control: 110%
[8]
  cell viability, % of control (lower = more cytotoxic): 99.4%

## CON=C(C(=O)N[C@@H]1C(=O)N2C(C(=O)O)=C(Cn3ccc(=N)n3CCO)CS[C@H]12)c1csc(N)n1
[8]
  cell viability, % of control (lower = more cytotoxic): 137%
